Whole data set: some 9,900 sequences, median “r (bound/input frequency ratio)” near 0.7, cut for the highest 2% near 6.5. What follows is part of a selection rich in the highest values, with near analogues and random picks from the rest.
B1: ENSMUSG00000034801.21|Sos2 (ssRNA)
RNA: GGGAGUUCUACAGUCCGACGAUCGCUUCGAUAUCCGCAUGCUAGCCCUCUCCACGGAUUCCACGCAGCUGUCACUUGCUCAGCUCCAGUCACAGCAGCCUUGCUCAUCUUCCAGCUCCUCCUGUCCCACCAAGGCAGAAUUCAAGCCCUCUCUUACCAAAGCUGCCACCAAAGACUUACAAACGGGAGCUUUCCCACCCGCCACUGUAUAGACUGCCUCUGCUGGAAAAUGCAGAAACUCCUCAAUGACCUUGGCCAUAUGUAGUCAUUGACACUGGAAUAGUAUUUGUAAAGGUUUUUAAUUCUCUUGCGGUCGCACUAGUGUGGAAUUCUCGGGUGUCAAGG
B2: ENSMUSG00000042529.183|Kcnj12 (ssRNA)
RNA: GGGAGUUCUACAGUCCGACGAUCGCUUCGAUAUCCGCAUGCUAGUUUAAUCUUUCCCUACUGCCCUAAGUCCACUCAUGAAGCUCCCCAGGCCCUUCUGAGAUUGCAGAGGCUGCUUGCUCAUAGCCAUGACCCUGCCUGCUUUUGUCCCACACUGCUGGGGCAGGAUGAUGAAGCCCUGCUGGUCCCAGCCAGUCAUCUCCUGCUGGAAGGCAGAGUCUAGGGGAGAAGAGAAACACCCCCACCCCCACCCCUAUCCCGCACCAGCCCCCUGCCACCAUAGAGAUAGACCAGAGAAAUGUCACUCUUGCGGUCGCACUAGUGUGGAAUUCUCGGGUGUCAAGG
B3: ENSMUSG00000061578.815|Ksr2 (ssRNA)
RNA: GGGAGUUCUACAGUCCGACGAUCGCUUCGAUAUCCGCAUGCUAUGGGACUCUUUUUAUGAGGAACCAGUCCUGUUGAAUCGGGGUGCUCUGUAUUAGUUAUUUUUGUAACUUGUGAUUGUAACCAAAUGCCCGAUAGAAACAGCAUUCUGGCUCACAGUUUCAAAGGGCUCAGUCCAUAGCUGCCUGACUCUGUGUUUCUAGGCCUUUCUUGAGGCAAGUGUUCAUCAUGAUAGUGUGAGGGUGAGGAGGAGUUUCUUCAUGGCAAACAGGAAGCAAAGAGCAAUACAGGAAAAGGUCAGGGGCUCUUGCGGUCGCACUAGUGUGGAAUUCUCGGGUGUCAAGG
B4: ENSMUSG00000061578.1222|Ksr2|31:35;225:229 (ssRNA)
RNA: GGGAGUUCUACAGUCCGACGAUCGCUUCGAUAUCCGCAUGCUAGAAUGAGCCGCUGGGAUAUUGACAUGGAGAACACAUGAUGGAAAAAGCCUCCACACCCAACAUAACUCUCCAGAGAGAUAUUGAAAGUGAUGGGCAGAGAGUCUGACAAUGACCCAGGGGUCAUUGUGAGUCCUAGGCUGAAUCUGUAAUGGGGUCCAAAGUGCAGGAGAGACUGCAUUCACCUUGUUGGUGGGGUGGGGCUUCUUUCAUUACUUUAAGUAUCUCAUACGGCUUGAGGCAUGGGAAACAGCACCUUGUCUCUCUUGCGGUCGCACUAGUGUGGAAUUCUCGGGUGUCAAGG
B5: ENSMUSG00000022095.104|Fam160b2 (ssRNA)
RNA: GGGAGUUCUACAGUCCGACGAUCGCUUCGAUAUCCGCAUGCUAGCUGUUGCAAAAUUCCCAACUGCCUCCUGGCAGAGGCCCAAAGUAUGCUCUGCGCCCAGGCGGGGGCAGCUGCUAACAAGAGCCCUGGCGCAGCUGCAGCCAGGGCAGGCGAGAGCCUUGGAGCUGGGUGCCAGGCUCCAGCUCCAGCUCCAGCUGGUUCCUCUCUGGCGCCUUCUGAACCCGUCUCAGCAAGUCCGAAACACCUGGGCAGAGAGGUCAUUGACCAGGGAUGGGGGCCCUUGCCCUCUGAAUCCUGCCCACUCUUGCGGUCGCACUAGUGUGGAAUUCUCGGGUGUCAAGG
B6: ENSMUSG00000061578.919|Ksr2|82:86 (ssRNA)
RNA: GGGAGUUCUACAGUCCGACGAUCGCUUCGAUAUCCGCAUGCUACAAUUCUACCCAUGACAGACAUGUCCCAUCCAUGAGCCCAGAUAGUCAAAGACUUCAGCACAAGGGUGUUUAGAGUAGGCACACACGAAGUAUCAAUAAGGUUAUUGAGAUGAGGAUUUAGAAAGAUCCAUGUAUAAAAGGUCUAGAAGGAUGAAGAUCUAAAACAAGAAGACUGCAUGUUAACGCUCCUGCCACUGUUGCCCCUUCCUUUACCCUUGGCAGACAUUGCUAAUCAAUCUCAGCACAGUUUCCAACCACAGCUCUUGCGGUCGCACUAGUGUGGAAUUCUCGGGUGUCAAGG
B7: ENSMUSG00000061578.806|Ksr2 (ssRNA)
RNA: GGGAGUUCUACAGUCCGACGAUCGCUUCGAUAUCCGCAUGCUACCUCUCUCCAAUCUUUACCUUUGCCUCUACUAGAUGAUCUUGCAUCUGUCUUUGUGGGACUCUUUUUAUGAGGAACCAGUCCUGUUGAAUCGGGGUGCUCUGUAUUAGUUAUUUUUGUAACUUGUGAUUGUAACCAAAUGCCCGAUAGAAACAGCAUUCUGGCUCACAGUUUCAAAGGGCUCAGUCCAUAGCUGCCUGACUCUGUGUUUCUAGGCCUUUCUUGAGGCAAGUGUUCAUCAUGAUAGUGUGAGGGUGAGGAGCUCUUGCGGUCGCACUAGUGUGGAAUUCUCGGGUGUCAAGG
B8: ENSMUSG00000043670.134|Diras1 (ssRNA)
RNA: GGGAGUUCUACAGUCCGACGAUCGCUUCGAUAUCCGCAUGCUACCUGGCCACCCCGAGUACCACCUCUGGAAUAGCAGACGCCCACAGCACAAGCCCAGGACUGUCCCUUCAGGGGAGGCACACUGGAACCCUGAACUUGGAGUGUGGAGUGGCUGCCUGGACACUGCCCACCUGGACACCAGCCUUCUGCUGAGAUAGAGACCUUGGCACAGUGGCACCUCGACAGCCACCCCGACUGGGGGUUUGGGGUGCUGAGGGUGGGGUGCCCAGCUGAGAGUCUAUCAGCAAAGUCCCUGUGUGCGCUCUUGCGGUCGCACUAGUGUGGAAUUCUCGGGUGUCAAGG
B9: ENSMUSG00000058297.456|Spock2|123:127 (ssRNA)
RNA: GGGAGUUCUACAGUCCGACGAUCGCUUCGAUAUCCGCAUGCUAUCACACAGGUCAGAUUAUUGUCGGUCCUGCGGGCCUCAUCCUUGAAUAAGCUGCCUGCCCAGUUCCUCCAUCCGUGUUCCUGCCUGCUCCCGUUCCCUUGUUGCGGGCAGGAGAGGUAGGGCACACAUGGAAAGAGUUCAACCAAAUUACGGCAGCACCACAUCUUGCCGAGCCCUGGAGCUGCCCUACUAAGAGCCUCCUUAGCCCUGGGUGCUGGGAAGGAUGGUGUACGUUGGGGAAGUUUGAGGUUGGAGAGAGUACUCUUGCGGUCGCACUAGUGUGGAAUUCUCGGGUGUCAAGG
B10: ENSMUSG00000043670.211|Diras1 (ssRNA)
RNA: GGGAGUUCUACAGUCCGACGAUCGCUUCGAUAUCCGCAUGCUAGUGCCUGUGUGUGUGGAUGGGUGUGUGUCUGUCUUGGGAUGGGGUGUUCUUGCACCACUUUGUGUUCUUAGUGAGACCACAGUGUAAGUGGCCGUGUGUGUGUGUGGGGGGGGGCACCUAGACAUUGUGGUGUGUCUGUAUGGCUCUGUGUUUUCAGGGGUGGGUGACACAGGCCUGUCUGAUGAGCACCAGGUCUGUUCCAGGCUGUGGCAAGCUGGCUCCUGGCUCAGAAGUGACAAAGCUGCAGUACAGAGGCCUCACUCUUGCGGUCGCACUAGUGUGGAAUUCUCGGGUGUCAAGG

Each binder was assayed against TDP-43 (Homo sapiens, UniProt Q13148 1-414) (assay: RNA Bind-n-Seq with designed 260-mer pool; 25 mM Tris-HCl, 150 mM KCl, 3 mM MgCl2, BSA (printed 500 mg/mL), 20 units/mL SUPERase IN; pH not stated; 500 nM RNA pool, 1 h, 4 C; TDP-43 5, 50, 500 nM; high values mean tight binding). Conditions: protein: recombinant; tags: SBP (GST cleaved off with PreScission; pGEX-GST-SBP).
Chain of TDP-43 (Q13148 whole entry): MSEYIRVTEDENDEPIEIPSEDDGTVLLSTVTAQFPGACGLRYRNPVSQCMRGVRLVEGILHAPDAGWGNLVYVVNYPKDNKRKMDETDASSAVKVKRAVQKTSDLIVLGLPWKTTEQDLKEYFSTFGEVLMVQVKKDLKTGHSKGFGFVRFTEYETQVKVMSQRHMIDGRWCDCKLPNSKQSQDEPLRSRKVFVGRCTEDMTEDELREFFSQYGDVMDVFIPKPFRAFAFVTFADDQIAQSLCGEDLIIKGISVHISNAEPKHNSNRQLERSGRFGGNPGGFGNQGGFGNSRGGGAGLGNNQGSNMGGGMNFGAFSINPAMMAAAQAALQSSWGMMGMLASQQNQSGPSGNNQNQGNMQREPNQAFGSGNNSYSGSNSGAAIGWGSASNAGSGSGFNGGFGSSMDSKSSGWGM
In short: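 Duplicate measurements used two independent batches of recombinant SBP-tagged TDP-43, which was captured on streptavidin beads at 5, 50 or 500 nM. The beads were incubated with 500 nM of an in vitro-transcribed 260-nt 3′ UTR oligo pool for 1 h at 4 °C in 25 mM Tris-HCl, 150 mM KCl, 3 mM MgCl2, BSA and SUPERase IN. After washing, biotin elution, reverse transcription, PCR amplification and sequencing, binding was expressed as R: each oligo's normalized read abundance in the bound sample over its abundance in input.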

Row | Binder | binding signal
1 | B1 | 1.01 R (bound/input frequency ratio)
2 | B2 | 1.85 R (bound/input frequency ratio)
3 | B3 | 2.37 R (bound/input frequency ratio)
4 | B4 | 0.49 R (bound/input frequency ratio)
5 | B5 | 0.438 R (bound/input frequency ratio)
6 | B6 | 0.397 R (bound/input frequency ratio)
7 | B7 | 0.325 R (bound/input frequency ratio)
8 | B8 | 0.868 R (bound/input frequency ratio)
9 | B9 | 0.829 R (bound/input frequency ratio)
10 | B10 | 5.36 R (bound/input frequency ratio)
